Measurements as given in ChEMBL document CHEMBL3988442, “University of Dundee, Small-Polar-MMV Screening Library” (2021).
The campaign covered roughly 69,000 compounds. About 950 (1.4%) showed an effect of 50% or more. The entries come from a sample that favours strong results as a whole.

Test system: Mycobacterium tuberculosis
Assay: Cornell M. t heat shock assay; note: in the data most compounds retested in dose-response had high values
Type: functional, organism-based
Parameters: dose or concentration left out as unconfirmed

| SMILES | Percent Effect |
| --- | --- |
| Cc1cc2nc(C(C)C)cc(NCCc3cccn3C)n2n1 | 51.31% |
| Cc1noc(C)c1CN1CCO[C@H]2CN(C(=O)C3CCOCC3)C[C@H]21.O=C(O)C(F)(F)F | -18.06% |
| COCC1c2nnn(CC3CC3)c2CCN1C(=O)c1ccnnc1 (stereo not given) | -6.272% |
| Cc1cc(NCCCC(F)(F)F)n2nc(C)cc2n1 | 87.73% |
| CN(C)C(=O)c1nn(C)c2c1CN(Cc1ccc(F)cc1)C2.O=C(O)C(F)(F)F | -35.3% |
| Cc1cc(N2CCN(Cc3ccnn3C)CC2)cc(C2CCCN2)n1.Cl (stereo not given) | -17.02% |
| CC(=O)Nc1nccn1Cc1ccccc1Cl | 63.7% |
| O=S(=O)(NCCNc1cc(-n2cccc2)ncn1)c1cccs1 | 9.38% |
| COCC(=O)NCc1cc(=O)n2c(n1)CN(C)CCC2.O=C(O)C(F)(F)F | 2.895% |
| COc1ccc(CN2CCN(c3ncc(Cl)cn3)CC2)cc1 | -15.93% |
| O=C(CCc1nnc(-c2ccccc2)o1)N1CCCC1c1ccc[nH]1 (stereo not given) | -1.66% |
| O=C(NCCOc1ccccc1)Nc1cc(C(F)(F)F)c[nH]c1=O | 24.31% |
| COCC1c2c(cnn2CC2CC2)CCN1Cc1ccsc1.O=C(O)C(F)(F)F.O=C(O)C(F)(F)F (stereo not given) | -18.97% |
| O[C@@H]1CN(Cc2cccnc2)C[C@H]1Oc1ccccc1 | -6.962% |
| Cn1cc(N2C(=O)CC[C@@H]3[C@H]2CCN3Cc2nccs2)cn1.O=C(O)C(F)(F)F | -19.88% |
| CC1CN(CC(=O)N2CCCC2)CCN1c1ccc2nncn2n1 (stereo not given) | 15.46% |
| Cc1cccc(=O)n1CCCNc1nc(N(C)C)nc2c1CCNC2 | 44.77% |
| Cc1cc(C)c(N(CC(O)CNCc2ccco2)S(C)(=O)=O)c(C)c1.O=C(O)c1ccccc1 (stereo not given) | 18.07% |
| O=C(O)C(F)(F)F.O=C(O)C(F)(F)F.O=C(c1c[nH]cn1)N1CCC(F)(F)C2(CCN(c3ccccn3)C2)C1 (stereo not given) | 6.804% |
| CN1CCN(C2COC3(CCN(Cc4ccc(F)cc4)CC3)C2)CC1.O=C(O)C(F)(F)F.O=C(O)C(F)(F)F.O=C(O)C(F)(F)F (stereo not given) | -9.014% |
| CC(C)c1cnc(CNc2c(F)cccc2-n2cccn2)o1 | 8.854% |
| O=C(N1CCCC1)N1CCC[C@]2(C[C@@H](Oc3ncccc3F)CO2)C1.O=C(O)C(F)(F)F | -4.547% |
| Cc1cc(C(F)(F)F)nc(CCNC(C)Cn2nc(C)cc2C)n1 (stereo not given) | 1.181% |

| SMILES | Percent Effect |
| --- | --- |
| Cc1nc(CN2C(=O)C[C@@H]3[C@@H]2CCN3CC2CCOCC2)cs1.O=C(O)C(F)(F)F | -14.82% |
| Cn1cc(CN2C[C@@H]3COC[C@@H](C(=O)N4CCCCO4)[C@@H]3C2)cn1.O=C(O)C(F)(F)F.O=C(O)C(F)(F)F | 6.742% |
| Cc1cccc(NC(=O)N2CCCn3cnc(CN(C)C(C)C)c3C2)c1.O=C(O)C(F)(F)F | -43.51% |
| Cc1ccccc1C1CCN(CCNC(=O)CS(C)(=O)=O)C1 (stereo not given) | -16.65% |
| C[C@]1(O)CN(Cc2ncc[nH]2)CC[C@@H]1Oc1cccc(F)c1 | -7.197% |
| COc1cc2c(cc1CNC(Cc1cccs1)c1nccs1)OCCO2.Cl (stereo not given) | 2.723% |
| c1ccc2nc(CN3CCCC3c3noc(C4CC4)n3)ccc2c1 (stereo not given) | 108.9% |
| Cc1ccc(CN(CCCn2ccnc2)Cc2[nH]cnc2C)s1.O=C(O)CC(O)(CC(=O)O)C(=O)O | -16.97% |
| CC(NC(=O)OC(C)(C)C)c1nnc(S(=O)(=O)Cc2ccc(Cl)cc2)o1 (stereo not given) | 103.1% |
| c1ccc2c(CC3CN(Cc4nccs4)CCO3)cccc2c1 (stereo not given) | -8.986% |
| CC(C)(C)c1coc([C@@H]2COCCN2Cc2c[nH]c3ccccc23)n1 | 25.07% |
| CCCc1cc(=O)[nH]c(-n2nc(C3CC3)cc2N)n1 | 101.7% |
| Fc1ccc(-c2nc(CNCCn3cccn3)cs2)cc1 | 66.63% |
| Clc1ccc(OCCNC2(c3ccc(Br)cc3)CCOCC2)cc1 | 73.72% |
| Cc1cc2nc(C(C)C)cc(NCC(c3ccccn3)N(C)C)n2n1 (stereo not given) | 107.7% |
| Cc1nc(CNCC2CN(C)CCO2)cs1 (stereo not given) | -7.018% |
| CC1CCN(c2cc(CCC3CCCN3)ncn2)CC1.Cl (stereo not given) | -19.69% |
| COc1cccc(CC(=O)N2CC[C@@H]3[C@H](CC2)N(C)CCS3(=O)=O)c1.O=C(O)C(F)(F)F | 5.677% |
| CN(C)[C@@H]1CCN(C(=O)c2ccsc2)[C@H]1Cc1cnn(C)c1 | 4.524% |
| CSc1ccc(C(=O)N2CC(=O)N(Cc3ccccc3)CC(O)C2)cc1 (stereo not given) | 28.35% |
| Cn1nc(C2CCCN(C(=O)CO)C2)cc1O (stereo not given) | 54.18% |
| Cc1nc(CCN)cc(N2CCC(O)(c3ccc(Cl)cc3)CC2)n1 | -16.16% |
| CS(=O)(=O)N1CCC2(CC1)CC(NCc1ccco1)c1ccccc12.O=C(O)C(F)(F)F (stereo not given) | 55% |

| SMILES | Percent Effect |
| --- | --- |
| Cc1cccc(CN2CC[C@@H]3[C@@H]2CCN3C(=O)c2cc(C)on2)n1.O=C(O)C(F)(F)F | -16.64% |
| Cc1cc(-c2cnc(NCc3cccnc3)nc2C(C)(C)C)on1 | 31.35% |
| Cc1noc(CNc2c(N3CCCC3)cccc2N2CCCC2)n1 | 25.1% |
| c1cnc(-c2nc(CN3CCn4c(nnc4C4CC4)C3)cs2)nc1 | 18.84% |
| O=C(C1CCC1)N1C[C@@H]2CCN(c3cccnc3)C[C@@H]2C1.O=C(O)C(F)(F)F | -23.64% |
| CN1CCCCC1c1ncc2c(n1)CCN(CCCc1ccccc1)C2 (stereo not given) | 101.2% |
| CN1Cc2ccccc2CC2(CCN(CCO)CC2)C1=O.O=C(O)C(F)(F)F | 19.63% |
| Cc1ccc(CN(CCCn2ccnc2)Cc2c[nH]nc2C(C)(C)C)s1.O=C(O)CC(O)(CC(=O)O)C(=O)O | 9.157% |
| CCn1ncc2c1CN(C(=O)Cc1cccs1)CC2COC.O=C(O)C(F)(F)F (stereo not given) | 1.467% |
| COc1ccc(C(=O)N2Cc3cc(C)ccc3OCC2CN(C)C)cc1.Cl (stereo not given) | -9.159% |
| I.c1cc2c(cc1C1(CNC3=NCCN3)CCCC1)OCCO2 | -5.173% |
| CN1CCOCC2(CCCN(C(=O)c3ccccc3F)C2)C1.O=C(O)C(F)(F)F (stereo not given) | -25.25% |
| CCc1onc(C)c1C(=O)N1CCC(c2cc3ncccc3cn2)CC1 | 13.11% |
| Cc1[nH]ccc1C(=O)N1CCCC(c2nccn2Cc2cscn2)C1 (stereo not given) | -1.058% |
| OC(CN(Cc1ccccc1)Cc1ccncc1)c1cccs1 (stereo not given) | -1.892% |
| Cl.c1ccc(CN2CCNCC(Cc3cnccn3)C2)cc1 (stereo not given) | -10.09% |
| COc1ccc(CN2CC(O)CN(C(=O)OCC(C)C)CC2=O)cc1 (stereo not given) | 43.83% |
| CNc1cc(C)nc(NCc2cc(C)cc3c(C)c(C)[nH]c23)n1 | 35.24% |
| Cc1cnn(CCCNCc2csc(COc3ccccc3)n2)c1 | 15.28% |
| CN1CCN(Cc2cccnc2)C(=O)C12CCN(Cc1ccco1)CC2.O=C(O)C(F)(F)F.O=C(O)C(F)(F)F.O=C(O)C(F)(F)F | 5.064% |
| CCCC(O)CN1CCC(=O)N(CC)Cc2cc3c(cc21)OCO3 (stereo not given) | 53.46% |
| FC(F)(F)c1ccc(-c2cc(NC3CCNCC3)nc3[nH]ccc23)nc1 | 16.27% |
| CC(=O)N1CCC2(CCCN2Cc2cnn(C)c2)CC1.O=C(O)C(F)(F)F | -13.44% |

| SMILES | Percent Effect |
| --- | --- |
| Cc1nc2c(c(N3CCN(c4ncccc4C(N)=O)CC3)n1)CCNC2 | 6.854% |
| COc1cccc(OC)c1CN1CC(O)CN(S(C)(=O)=O)CC1=O (stereo not given) | 55.83% |
| COc1ncc(CN(CCN(C)C)Cc2ccc(C)s2)cn1 | -3.645% |
| COC(=O)N1CCC(Nc2cccc(F)c2C(C)=O)C1 (stereo not given) | 10.56% |
| CCN(CC)C(=O)c1ccc(-c2ccsc2)nc1C | 85.72% |
| Cc1ccccc1C(=O)N1C[C@@H]2OCCN(c3ncccn3)[C@@H]2C1.O=C(O)C(F)(F)F | -16.98% |
| CC(C)(C)c1n[nH]cc1CNC1CCC(C(F)(F)F)CC1.Cl (stereo not given) | -43.27% |
| Cc1nc(C2CCCN2Cc2cc(Cl)c3c(c2)OCO3)no1 (stereo not given) | 23.975% |
| Cc1c(NC(=O)c2ccc(Br)cc2)c(C(=O)N(C)C)nn1C | 5.328% |
| Cl.Cn1ccnc1C1(O)CCN(C(=O)Cc2ccccc2)CC1 | -18.55% |
| Cc1cnn(CC2CCCCN2CC(=O)Nc2nncs2)c1 (stereo not given) | 18.17% |
| CC(=O)N1CCC(c2nc3ccc(NC4CCC4)cn3n2)CC1.O=C(O)C(F)(F)F | 21.7% |
| CCc1oc(C(=O)N2CC[C@H]3CC[C@@H](C2)N3)cc1CN(CC)CC | -18.46% |
| CC(=O)c1ccc(NC(=O)N[C@H](C(=O)O)C(C)C)cc1 | -1.764% |
| CC1CCCCN1c1nc2c(c(=O)[nH]1)CCN(Cc1ccccn1)C2 (stereo not given) | -29.02% |
| CCN1CC(O)CN(C(=O)c2cccc(C(F)(F)F)c2)CC1=O (stereo not given) | 31.6% |
| COCC1CN(c2ncc(F)cn2)Cc2cnn(C)c21.O=C(O)C(F)(F)F.O=C(O)C(F)(F)F (stereo not given) | 9.404% |
| CC(c1ccco1)N(C)Cc1cccc(C(=O)Nc2nccn2C)c1 (stereo not given) | 105% |
| Cc1ccc(Cl)cc1N1CCC(CNC(=O)Cn2cccn2)C1 (stereo not given) | 6.122% |
| O=C(O)C(F)(F)F.O=C(O)C(F)(F)F.O=C(c1cscn1)N1CCC2(CN(Cc3ccncc3)C2)C1 | -52.86% |
| Cc1cc(NCc2nnc3n2CCC3)n2nc(C)c(C)c2n1 | -14.51% |
